Experiments:
Format in all cases: functional
Plasmodium falciparum [1] = assay: GSK_TCMDC: Inhibition of Plasmodium falciparum 3D7 in whole red blood cells, using parasite LDH activity as an index of growth. Test compounds present at 2uM
Plasmodium falciparum [2] = assay: GSK_TCMDC: Inhibition of Plasmodium falciparum Dd2 in whole red blood cells, using parasite LDH activity as an index of growth. Test compounds present at 2uM
HepG2 = assay: GSK_TCMDC: Percent inhibition of human HepG2 cell line. Test compounds present at 10uM.

CN(C)C(=O)C(CC(=O)NCc1ccccc1Cl)N(C)C.CN(C)C(=O)CC(C(=O)NCc1ccccc1Cl)N(C)C.O (centres undefined)
Inhibition (Plasmodium falciparum [1]): 96% | Inhibition (Plasmodium falciparum [2]): 2% | Inhibition (HepG2): 7%

Cl.N#Cc1ccc2c(c1)CCN(CCC1CCC(NC(=O)/C=C/c3cccc4cc[nH]c34)CC1)CC2 (centres undefined)
Inhibition (Plasmodium falciparum [1]): 89% | Inhibition (Plasmodium falciparum [2]): 29% | Inhibition (HepG2): 22%

OC(CN1c2ccccc2Sc2ccccc21)CN(C1CCCCC1)C1CCCCC1 (centres undefined)
Inhibition (Plasmodium falciparum [1]): 99% | Inhibition (Plasmodium falciparum [2]): 96% | Inhibition (HepG2): 46%

Cc1nc2ccc3nc(NC(=O)c4ccno4)sc3c2s1
Inhibition (Plasmodium falciparum [1]): 99% | Inhibition (Plasmodium falciparum [2]): 97% | Inhibition (HepG2): 6%

O=C(CCc1c[nH]cn1)Nc1cccc(-c2ccc(-c3nc4cc(F)ccc4[nH]3)cc2)c1
Inhibition (Plasmodium falciparum [1]): 100% | Inhibition (Plasmodium falciparum [2]): 79% | Inhibition (HepG2): 18%

Cc1cc(OCC2CCCO2)c2cc(NC(=O)C(=O)Nc3ccc4nc(C)cc(OCC5CCCO5)c4c3)ccc2n1 (centres undefined)
Inhibition (Plasmodium falciparum [1]): 96% | Inhibition (Plasmodium falciparum [2]): 32% | Inhibition (HepG2): 7%

O=C1C(c2ccccc2)=C(Nc2ccc([N+](=O)[O-])cc2)c2ccccc21
Inhibition (Plasmodium falciparum [1]): 95% | Inhibition (Plasmodium falciparum [2]): 73% | Inhibition (HepG2): 0%

Cc1cccc2nc(-c3cccc(-c4cccc(NC(=O)c5cccnc5Cl)c4)c3)[nH]c12
Inhibition (Plasmodium falciparum [1]): 97% | Inhibition (Plasmodium falciparum [2]): 32% | Inhibition (HepG2): 0%

O=C(Nc1cccc(-c2ccc(-c3nc4ccccc4[nH]3)cc2)c1)c1ccncc1
Inhibition (Plasmodium falciparum [1]): 100% | Inhibition (Plasmodium falciparum [2]): 58% | Inhibition (HepG2): 30%

COc1cc2c(cc1OCCN1CCC(N)CC1)N(C(=O)/C=C/c1ccccc1Cl)CC2.Cl
Inhibition (Plasmodium falciparum [1]): 91% | Inhibition (Plasmodium falciparum [2]): 18% | Inhibition (HepG2): 19%

O=C(Nc1cccc([N+](=O)[O-])c1)Nc1cccc(C(F)(F)F)c1
Inhibition (Plasmodium falciparum [1]): 92% | Inhibition (Plasmodium falciparum [2]): 81% | Inhibition (HepG2): 0%

FC(F)(F)c1cccc(CNCCCCCNCc2ccc(Cl)cc2)c1
Inhibition (Plasmodium falciparum [1]): 91% | Inhibition (Plasmodium falciparum [2]): 15% | Inhibition (HepG2): 13%

Cl.FC(F)(F)c1cc(Nc2ccc(Oc3ccccc3)cc2)c2cc(-c3ccncc3)ccc2n1
Inhibition (Plasmodium falciparum [1]): 100% | Inhibition (Plasmodium falciparum [2]): 70% | Inhibition (HepG2): 0%

O=C(O)C(F)(F)F.OC1CCCN(Cc2cccc(-c3ccc(-c4nc5cc(F)ccc5[nH]4)cc3)c2)C1 (centres undefined)
Inhibition (Plasmodium falciparum [1]): 100% | Inhibition (Plasmodium falciparum [2]): 42% | Inhibition (HepG2): 16%

Br.CC1CCC2(CC1)N=C(N)N=C(N)N2OCc1ccc(Br)c2ccccc12 (centres undefined)
Inhibition (Plasmodium falciparum [1]): 96% | Inhibition (Plasmodium falciparum [2]): 40% | Inhibition (HepG2): 46%

Cc1cc(N)nc2ccc(-c3cccc(CN)c3)cc12
Inhibition (Plasmodium falciparum [1]): 100% | Inhibition (Plasmodium falciparum [2]): 59% | Inhibition (HepG2): 2%

COc1ccc2c(c1)CC1CN(CCCCNC(=O)c3ccc(NC(=O)c4cc(Cl)cc(Cl)c4)cc3)CCN1C2 (centres undefined)
Inhibition (Plasmodium falciparum [1]): 100% | Inhibition (Plasmodium falciparum [2]): 57% | Inhibition (HepG2): 7%

CS(=O)(=O)c1ccc2[nH]c(-c3cc(-c4ccc(OCCN5CCOCC5)cc4)cnc3N)nc2c1.O=C(O)C(F)(F)F
Inhibition (Plasmodium falciparum [1]): 100% | Inhibition (Plasmodium falciparum [2]): 99% | Inhibition (HepG2): 43%

O=C(CN1CCN(C(=O)c2ccco2)CC1)Nc1ccccc1Br
Inhibition (Plasmodium falciparum [1]): 97% | Inhibition (Plasmodium falciparum [2]): 96% | Inhibition (HepG2): 15%

Cc1cccc(-n2c(=O)c3c4c(sc3n3c(SCCC(C)C)nnc23)CCCC4)c1
Inhibition (Plasmodium falciparum [1]): 90% | Inhibition (Plasmodium falciparum [2]): 8% | Inhibition (HepG2): 0%

O=C(NC1CC1)c1ccc(Cn2c(SCc3cccc([N+](=O)[O-])c3)nc3ccccc3c2=O)cc1
Inhibition (Plasmodium falciparum [1]): 91% | Inhibition (Plasmodium falciparum [2]): 65% | Inhibition (HepG2): 12%

CCCC(C)Nc1nc(C)cc(N[C@@H](Cc2ccccc2)C(=O)Nc2ccccc2)n1.O=C(O)C(F)(F)F (some centres undefined)
Inhibition (Plasmodium falciparum [1]): 100% | Inhibition (Plasmodium falciparum [2]): 67% | Inhibition (HepG2): 50%

CCOC(=O)c1c(C)n(-c2ccccc2)c2ccc(OC(=O)COc3ccc(Cl)cc3Cl)cc12
Inhibition (Plasmodium falciparum [1]): 99% | Inhibition (Plasmodium falciparum [2]): 87% | Inhibition (HepG2): 11%

O=C(O)C(F)(F)F.Oc1ccc(CCNc2nc(NCc3ccc4cc(Cl)ccc4c3)nc(N3CCNCC3)n2)cc1
Inhibition (Plasmodium falciparum [1]): 92% | Inhibition (Plasmodium falciparum [2]): 38% | Inhibition (HepG2): 14%

COc1ccc(CNCc2ccc(-c3ccc(-c4nc5cccc(C)c5[nH]4)cc3)cc2)cc1.O=C(O)C(F)(F)F
Inhibition (Plasmodium falciparum [1]): 100% | Inhibition (Plasmodium falciparum [2]): 97% | Inhibition (HepG2): 53%

Cl.O=C(Nc1cccc(-c2nn3ncccc3c2-c2ccnc(Nc3cccnc3)n2)c1)c1c(F)cccc1F
Inhibition (Plasmodium falciparum [1]): 96% | Inhibition (Plasmodium falciparum [2]): 70% | Inhibition (HepG2): 5%

O=C(Nc1ccc(-c2ccc(-c3nc4cc(C(F)(F)F)ccc4[nH]3)s2)cc1)c1c[nH]cn1
Inhibition (Plasmodium falciparum [1]): 92% | Inhibition (Plasmodium falciparum [2]): 61% | Inhibition (HepG2): 66%

COc1ccc(C(=O)CCC(=O)N(Cc2ccc(-c3ccc(CNCCc4ccc(S(C)(=O)=O)cc4)cn3)cc2)C2CC3CCC2C3)cc1F.O=C(O)C(F)(F)F (centres undefined)
Inhibition (Plasmodium falciparum [1]): 97% | Inhibition (Plasmodium falciparum [2]): 34% | Inhibition (HepG2): 5%

From ChEMBL document CHEMBL1157539, “Thousands of chemical starting points for antimalarial lead identification” (Nature, 2010)
